Results as given in PubChem BioAssay (NCATS).
Records with an inconclusive call do not appear. Activity calls are given as the source filed them. Calls follow the shape of the dose curve; as a rule, active = well fitted inhibition curve with a large enough effect; inconclusive = small, poorly fitted or top-dose-only effect; inactive = flat fitted curve, though single readings scatter.

Columns and labels:
Assay in all cases: qHTS profiling for inhibitors of Plasmodium falciparum proliferation (AID 504749); also: nearly all actives have a fitted effect of over 60% in size
Details in all cases: P. falciparum in erythrocytes, SYBR Green DNA, 72 h; series mostly up to 28.7 µM
3D7 = system: 3D7
Procedure, shortened: (§1)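 In a 72 h erythrocytic culture (37 C, humidified, 5% CO2) at 2.5% hematocrit and 0.3% starting parasitemia, compounds were tested; SYBR Green I in detergent lysis buffer stained parasite DNA overnight.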

7G8 = system: 7G8
Procedure, shortened: as §1

AA1029 = system: AA1029
Procedure, shortened: as §1

ATS95 = system: ATS95
Procedure, shortened: as §1

CP185 = system: CP185
Procedure, shortened: as §1

CP191 = system: CP191
Procedure, shortened: as §1

CP238 = system: CP238
Procedure, shortened: as §1

CP247 = system: CP247
Procedure, shortened: as §1

CP265 = system: CP265
Procedure, shortened: as §1

CP286 = system: CP286
Procedure, shortened: as §1

DFO2036 = system: DFO2036
Procedure, shortened: as §1

FAB9 = system: FAB9
Procedure, shortened: as §1

HB3 = system: HB3
Procedure, shortened: as §1

P94_40 = system: P94_40
Procedure, shortened: as §1

PAD = system: PAD
Procedure, shortened: as §1

PC15 = system: PC15
Procedure, shortened: as §1

PC49 = system: PC49
Procedure, shortened: as §1

TAB109 = system: TAB109
Procedure, shortened: as §1

TAB113 = system: TAB113
Procedure, shortened: as §1

TAB165 = system: TAB165
Procedure, shortened: as §1

Measured: Potency

CC(=O)OC1CC2CCC1(C)C2(C)C (stereo not given)
inactive: all assays above
